We go through 91 compounds from PubChem BioAssay AID504766 (The Scripps Research Institute Molecular Screening Center, 2011).

Hit rate of the full screen: of about 340,000 compounds, about 3,400 (1%) were called active. This excerpt belongs to a sample that is enriched for actives. A number with no mark means an inactive call.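 Rule for the calls: active = inhibition above the mean over all tested compounds plus 3 SD (cut at about 4.2% in these data); inactive = the rest.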

The experiment deals with Nuclear receptor subfamily 0 group B member 1 (Homo sapiens) (UniProt P51843). Kind of experiment: DAX1 (NR0B1) inhibitors, primary screen, cell-based, HEK293, Gal4-DAX1, luciferase luminescence (AID 504766).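 Note: 0% = DAX1-transfected cells with DMSO and 100% = empty-vector control cells with DMSO; inhibition shows as a rise in luminescence from relieved DAX1 repression.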 To be noted: HEK293 Gal4-DAX1 luciferase reporter, at 6.75 µM, hits give high values. (In general: A reporter such as luciferase makes a cellular process visible.)
Chain of Nuclear receptor subfamily 0 group B member 1 (Homo sapiens) (P51843 207-470 limits assumed): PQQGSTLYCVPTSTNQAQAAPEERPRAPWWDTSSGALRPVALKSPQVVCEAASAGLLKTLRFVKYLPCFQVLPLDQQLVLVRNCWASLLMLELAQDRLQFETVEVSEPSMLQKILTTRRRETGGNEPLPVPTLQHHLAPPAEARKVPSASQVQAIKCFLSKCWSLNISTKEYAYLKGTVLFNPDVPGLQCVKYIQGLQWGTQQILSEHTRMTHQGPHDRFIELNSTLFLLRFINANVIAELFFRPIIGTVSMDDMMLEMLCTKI
A word on the inhibition: it is the change of the read-out against control, counted positive when it falls. On to `OCC1OC(n2cnc3c(N4CCCC4)ncnc32)C(O)C1O` (stereo unspecified), for which the inhibition is -0.3%.

Consider `O=S1(=O)CCN(Cc2ccccc2)CC1`, for which the inhibition is -0.64%.

For `O=C(CN1CCCSc2ccccc21)N1CCN(S(=O)(=O)c2ccccc2)CC1`, the inhibition is 0.49%.

Turning to `NC(=O)C1(Nc2ccc(-c3ccccc3)cc2)CCCC1`, the inhibition was 0.6%.

`Cc1ccc(S(=O)(=O)N2CCCCC2)cc1NC(=O)CCNC(=O)c1ccccc1Cl`: the inhibition was 0.48%.

For the compound `Cc1ccccc1C#CC1=CC(=O)CC(C)(C)C1`, the inhibition is -0.14%.

In the case of `Nc1ccc2c(c1)C(O)c1ccc(Cl)cc1-2` (stereo unspecified), the inhibition was 1.37%.

As to `C[C@H]1CN([C@@H](C)CO)C(=O)CCCn2cc(nn2)CO[C@@H]1CN(C)S(=O)(=O)c1cccc(C#N)c1`, the inhibition was -0.32%.

`CC1C(=O)N(Cc2cn(Cc3ccco3)nn2)CCS(=O)(=O)N1Cc1ccc(-c2cccc(CO)c2)cc1` (stereo unspecified): the inhibition is 0.37%.

For `COc1cc2c(=O)n(C)c3ccccc3c2cc1OC`, the inhibition is 0.78%.

As to `CCOC(=O)c1ccc(NC(=S)Nc2cc(C)cc(C)n2)cc1`, the inhibition was 1.42%.

With `Cc1cnc(C(=O)OCC(=O)NCCCc2ccccc2)cn1`, the inhibition was 8.25% (active).

`O=[N+]([O-])c1cc(Cl)cc(/C=N/NC(=S)Nc2cc(S(=O)(=O)N3CCOCC3)ccc2Cl)c1O`: the inhibition was 4.75% (active).

Regarding `Cc1cc(C)c(C#N)c(SCc2ccc3c(c2)OCO3)n1`, the inhibition is -0.08%.

On to `COC(=O)c1cccc(N(C(=O)CNC(=O)c2cccs2)C(C(=O)NCC2CCCO2)c2ccc(OC)c(OC)c2)c1` (stereo unspecified), for which the inhibition is 4.73% (active).

`Cn1nnc(NC(=S)NC(=O)c2ccccc2)n1`: the inhibition is 0.45%.

Turning to `Cc1ccc(S(=O)(=O)Nc2nc3ccccc3s2)cc1[N+](=O)[O-]`, the inhibition is 5.09% (active).

Take `CC(CCc1ccccc1)NC(=O)c1ccc(Br)o1` (stereo unspecified): the inhibition was -0.46%.

For `COC(=O)/C(C#N)=C/c1occc1C`, the inhibition was -0.79%.

Regarding `COC(=O)C1NN=C(C(=O)c2ccc(Br)cc2)C1c1cccc(Br)c1` (stereo unspecified), the inhibition is 5.4% (active).

On to `O=[N+]([O-])c1cccc(/C=N/Nc2ncc(Br)cn2)c1`, for which the inhibition was 3.56%.

With `CC1=C(C)CC(C(=O)NC(C)CCc2ccccc2)C(C(=O)O)C1` (stereo unspecified), the inhibition was 4.67% (active).

Take `Cc1cccc(C(=O)OCC(=O)Nc2sccc2C(N)=O)c1C`: the inhibition was 0.47%.

As for `c1ccc(-c2ccc3c(c2)NC(C2Nc4cc(-c5ccccc5)ccc4O2)O3)cc1` (stereo unspecified), the inhibition is -0.52%.

Take `CCN(CC)N=Nc1cccc(NC(C)=O)c1`: the inhibition was 8.01% (active).

Take `COc1ccc(C(=O)Nc2nncs2)c(OC)c1`: the inhibition was 5.95% (active).

Take `COc1ccc(-c2csc(Nc3cccc(C)n3)n2)cc1OC`: the inhibition was 3.01%.

With `Cc1ccc(CCNC(=O)CN2C(=O)CSc3ccc(S(=O)(=O)N4CCOCC4)cc32)cc1`, the inhibition was 0.18%.

For the compound `C=CCSC(CC)(CC)C(N)=O`, the inhibition was 4.43% (active).

Regarding `COc1ccc([C@H]2N[C@]3(CCCN(CC4CCCCC4)C3=O)[C@H]3C(=O)N(C)C(=O)[C@@H]23)cc1`, the inhibition is 0.64%.

As to `CC(C)NC(=O)Nc1ccc2c(c1)C(=O)N([C@H](C)CO)C[C@H](C)[C@@H](CN(C)Cc1ccc(C(F)(F)F)cc1)OCCCC[C@@H](C)O2`, the inhibition was 0.43%.

On to `COc1ccc(CN2C[C@H]3CON(C)[C@H]3C[C@H]2c2ccc(-c3cccc(F)c3)cc2)cc1`, for which the inhibition was 1.13%.

As for `CC(Sc1ccc(S(=O)(=O)N2CCN(C)CC2)cn1)C(=O)NC1CCCC(C)C1C` (stereo unspecified), the inhibition was 0.86%.

As for `O=C(O)CCn1c(Cc2ccccc2)nc2ccccc21`, the inhibition was 0.63%.

Regarding `C#Cc1cc(N2CCN(C(=O)c3ccoc3)CC2)n2nc(-c3cccc(Cl)c3)cc2n1`, the inhibition was -0.19%.

As to `CCCOC(=O)c1ccc(N2C(=O)c3ccccc3C2=O)cc1`, the inhibition is -0.27%.

Regarding `COC(=O)c1ccccc1N=NNc1ccc([N+](=O)[O-])cc1`, the inhibition is 2.03%.

As to `O=C(COc1ccc(Br)cc1)OCC(=O)c1ccc[nH]1`, the inhibition is -1.15%.

Regarding `Cc1ccc(Cc2c(-c3ccc(C)cc3)nc3c4ccccc4ccn23)cc1`, the inhibition was 0.53%.

As for `COc1ccc(-c2nnc(SC(C)C(=O)NC3CC3)o2)cc1` (stereo unspecified), the inhibition was 1.85%.

With `CC1CCN(C(=O)CSc2nnc(-c3ccco3)n2N)CC1`, the inhibition is 1.88%.

As for `CCc1ccc(N(CC(=O)Nc2sc3c(c2C(=O)OC)CCCC3)S(C)(=O)=O)cc1`, the inhibition was 5.84% (active).

Regarding `CN1CCN(/N=C/c2ccc(C#N)cc2)CC1`, the inhibition is 2.94%.

On to `O=C(CSC(=S)N1CCOCC1)c1ccccc1`, for which the inhibition is -3.24%.

For the compound `COc1ccc(OCc2cc(C(=O)NCC3(C)COC3)no2)c(Cl)c1`, the inhibition was 0.65%.

As for `Cc1cccnc1CC(C)NC(=O)c1cc(COc2cncc(Cl)c2)on1` (stereo unspecified), the inhibition is 0.03%.

Take `NC(=O)C1(Nc2ccc([N+](=O)[O-])cc2)CCCC1`: the inhibition is -1.28%.

As for `COc1ccc(-c2ccc(CN3C(CC(C)C)C(=O)N(Cc4cn(CC5CCCCC5)nn4)CCS3(=O)=O)cc2)cn1` (stereo unspecified), the inhibition was -0.76%.

For the compound `Cn1c2c(c(=O)n(C)c1=O)C(c1cccc(F)c1)C(C#N)=C(N)O2` (stereo unspecified), the inhibition was 5.95% (active).

On to `COc1ccc(-c2cnc3c(c2)C(=O)N([C@H](C)CO)C[C@@H](C)[C@H](CN(C)Cc2ccccc2)O3)cc1`, for which the inhibition is 1.69%.

Take `O=C(Nc1cc(F)ccc1F)c1ccc2c(=O)n3c(nc2c1)CCC3`: the inhibition was 3.09%.

As for `Cc1ccc(-c2ccc(/C=N/NC(=O)CN3CCOCC3)o2)cc1[N+](=O)[O-]`, the inhibition was -1.47%.

Consider `COc1ccc(C(C)(C)C)cc1NC(=O)CN(C)C1=NS(=O)(=O)c2ccccc21`, for which the inhibition was 0.35%.

For the compound `C[C@H]1CN([C@@H](C)CO)C(=O)CCCn2cc(nn2)CO[C@@H]1CN(C)C(=O)Nc1ccccc1`, the inhibition was 1.03%.

On to `C[C@@H]1CN([C@H](C)CO)C(=O)CCCn2nncc2CO[C@@H]1CN(C)C(=O)OCc1ccccc1`, for which the inhibition was 4.4% (active).

Turning to `C[C@@H]1CN([C@@H](C)CO)C(=O)CCCn2cc(nn2)CO[C@H]1CN(C)S(=O)(=O)c1ccc(-n2cccn2)cc1`, the inhibition is 1.04%.

Consider `CCCCN(C(=O)CSCc1ccc(C)cc1)c1c(N)n(Cc2ccccc2)c(=O)[nH]c1=O`, for which the inhibition is 0.19%.

On to `CSC1=NN(c2ccccc2)CN(c2ccccc2)N1C`, for which the inhibition was 0.33%.

`CCCc1c(C)nc2scc(-c3ccc(Cl)cc3)n2c1=O`: the inhibition is 1.4%.

As to `Cc1nc(-c2nnc(SCC(=O)Nc3cc(C(F)(F)F)cc(C(F)(F)F)c3)n2C)cs1`, the inhibition is 6.44% (active).

As to `Cc1cccc(C)c1OCC(=O)NC(Cc1c[nH]c2ccccc12)C(=O)O` (stereo unspecified), the inhibition is 0.88%.

Turning to `COCOCCn1cc(CN2CCS(=O)(=O)N(Cc3ccc(-c4ccc(OC)cc4)cc3)C(CC(C)C)C2=O)nn1` (stereo unspecified), the inhibition was -0.18%.

Turning to `COc1ccc(-c2csc3nc(-c4ccccc4F)oc(=O)c23)cc1OC`, the inhibition was -1.37%.

With `CN(C)C(CNC(=O)c1cccc(S(=O)(=O)N2CCc3ccccc3C2)c1)c1ccccc1` (stereo unspecified), the inhibition was -0.17%.

Turning to `CNS(=O)(=O)c1ccc(NC(=O)C2CC(=O)N(c3ccc(Cl)cc3)C2)cc1` (stereo unspecified), the inhibition is 4.35% (active).

In the case of `COc1ccc(OCc2n[nH]c(=S)n2N)cc1`, the inhibition was 0.95%.

Regarding `COc1ccccc1C(=O)NC(=S)Nc1ccc(N2CCOCC2)cc1`, the inhibition is 0.43%.

Turning to `CCN(CC)S(=O)(=O)N1CCC(C(=O)NC(C)CCc2ccccc2)CC1` (stereo unspecified), the inhibition is 0.09%.

On to `COc1ccc(-c2ccc3[nH]c4c(c3c2)CCN2C[C@H]3[C@H](C)ON(C)[C@H]3C[C@@H]42)cc1`, for which the inhibition was -1.11%.

Take `CCc1ccccc1NC(=O)CN1CCN(C(=O)c2cc(C3CC3)nn2-c2ccccc2)CC1`: the inhibition was -0.77%.

Turning to `Fc1ccccc1/C=N/Nc1cc(N2CCCCC2)ncn1`, the inhibition was 9.97% (active).

Turning to `CCOc1ccc(CCNC(=O)COC(=O)c2ccc(C)c(S(=O)(=O)N3CCOCC3)c2)cc1OCC`, the inhibition is -0.65%.

With `COc1ccc(C(=O)c2oc3ccc(Br)cc3c2NC(C)=O)cc1`, the inhibition was 0.74%.

Regarding `CC1CN(C(=S)Nc2ccccc2F)CC(C)O1` (stereo unspecified), the inhibition is -0.08%.

With `Cc1ccc(Nc2nc(N)nc(CSc3nnc(C)s3)n2)cc1`, the inhibition is 4.29% (active).

As for `COc1cc(C)c(CN2CCN(C(=O)CCC(=O)c3ccc(C)s3)CC2)cc1OC`, the inhibition is 0.95%.

For the compound `Cc1cccc(/C(N)=N/OC(=O)c2ccccc2Cl)c1`, the inhibition is 4.97% (active).

For the compound `CN1CCN(c2ccncc2S(=O)(=O)N2CCCC2)CC1`, the inhibition is 0.96%.

`Cc1cn([C@H]2C[C@H](O)[C@@H](CNC(=O)[C@H](N)Cc3cccnc3)O2)c(=O)[nH]c1=O`: the inhibition is 0.07%.

Consider `C=CCOc1ccccc1/C=N/NC(=O)Cc1ccccc1`, for which the inhibition was 0.28%.

With `O=C(CN1C(=O)NC2(CCCCCC2)C1=O)NC1CC1`, the inhibition is -0.19%.

As to `O=C(NCc1nnnn1-c1ccc(Cl)cc1)c1ccc2c(c1)OCO2`, the inhibition is 0.46%.

With `Cc1ccc(S(=O)(=O)/N=C2\C=C(NS(=O)(=O)c3ccc(C)cc3)C(=O)c3ccccc32)cc1`, the inhibition was -1.06%.

`c1cnn(-c2cc(N3CCOCC3)ncn2)c1`: the inhibition was 0.28%.

Turning to `Cc1ccc(Oc2nc3ccccc3n3c(C)nnc23)cc1`, the inhibition was -0.82%.

For `CC1(C)CC(=O)NC=C(c2ccccc2)C1`, the inhibition is -0.26%.

Regarding `C=CCOc1ccccc1NC(=O)CN1C(=O)CNC1=O`, the inhibition is 4.47% (active).

As for `FC(F)(F)c1ccnc(Oc2ccc(C3=NCCS3)cc2)c1`, the inhibition was 6.14% (active).

`O=C(COc1ccccc1F)NNC(=O)c1cc(Br)ccc1Cl`: the inhibition was 0.63%.

Take `N#Cc1c(C(F)(F)F)cc(-c2ccccc2)nc1SCC(=O)N1CCOCC1`: the inhibition is -0.64%.

Consider `CNC(=S)N1N=C(c2ccccc2)CC1c1ccc(Br)cc1` (stereo unspecified), for which the inhibition is 1.07%.
